Only some compounds are listed: those with a hit (about 2.3% of all), similar ones and a draw of the others.
M1 PAM parental = nonselective calcium activators in parental CHO-K1 cells, primary screen, counter-screen for M1 PAM project, cell-based, Fluo-8 calcium fluorescence, full deck, 1536-well | ATP EC20; 0% at ATP EC20, 100% at ATP max | activation, % at 3 µM | AID 602247, 2012 | 360,000 compounds, 0.02% hits;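 active = activation above the run cutoff, the mean activation of all test compounds plus 3 SD, cut at about 40% in these data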;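 also: peak over basal fluorescence ratio in a 140 s read after ATP addition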
CHO-K1 Ca antag = nonselective inhibitor or artifact in parental CHO-K1 cells | 360,000 compounds, 0.6% hits | AID 602250 | inhibition, % at 3 µM | ATP-induced calcium, Fluo-8 fluorescence;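 active = inhibition above a per-plate cutoff, the plate's mean sample inhibition plus 3 SD, cut at about 24% in these data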;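 also: 0% = DMSO plus EC80 ATP and 100% = DMSO alone without ATP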
M1 ag = human M1 muscarinic receptor agonists, primary screen, Fluo-8 calcium fluorescence, CHO-K1 cells, HTS; CHO-K1 hM1, agonist mode; 0% DMSO, 100% acetylcholine EC100; activation, % at 3 µM; 360,000 compounds, 0.33% hits; AID 588814, 2011;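 active = activation above the run's mean compound activation plus 3 SD, cut at about 16% in these data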;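 also: peak over basal fluorescence ratio within a 140 s kinetic read after compound addition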
Target sequence (P11229 whole entry, looked up): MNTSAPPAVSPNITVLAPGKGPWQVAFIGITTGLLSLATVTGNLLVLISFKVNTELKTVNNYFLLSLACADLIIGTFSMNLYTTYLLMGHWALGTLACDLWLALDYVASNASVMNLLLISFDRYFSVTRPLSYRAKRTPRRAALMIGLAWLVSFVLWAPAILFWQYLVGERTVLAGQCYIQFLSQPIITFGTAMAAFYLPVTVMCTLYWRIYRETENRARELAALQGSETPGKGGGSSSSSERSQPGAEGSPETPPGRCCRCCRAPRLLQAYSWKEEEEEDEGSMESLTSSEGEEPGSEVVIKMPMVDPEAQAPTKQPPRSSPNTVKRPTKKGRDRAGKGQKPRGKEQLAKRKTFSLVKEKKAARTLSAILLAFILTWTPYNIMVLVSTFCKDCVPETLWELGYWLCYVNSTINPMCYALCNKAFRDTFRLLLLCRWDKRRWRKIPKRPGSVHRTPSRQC
M1 antag = human M1 muscarinic receptor antagonists, primary screen, CHO-K1 cells, Fluo-8 calcium fluorescence, 1536-well; 360,000 compounds, 1.3% hits; AID 588852, 2011; Muscarinic acetylcholine receptor M1 (Homo sapiens), P11229; inhibition, % at 3 µM; CHO-K1 hM1, ACh EC80 antagonist;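 active = percent inhibition above its own plate's cutoff, namely the mean of that plate's compound wells plus 3 SD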;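 also: peak over basal fluorescence ratio during 140 s after agonist addition; 0% = ACh EC80 plus DMSO and 100% = DMSO alone without agonist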
CHO-K1 Ca ag = counter-screen for M1 agonists: effect in parental CHO-K1 cells | Fluo-8 calcium fluorescence; scaled to maximal ATP response, vehicle zero | activation, % at 3 µM | 360,000 compounds, 0.48% hits | AID 602248, 2012; in the data active = activation above about 15%;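 also: untransfected CHO-K1 host cells lacking M1 receptor as counterscreen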
CHRM1 PAM = human M1 muscarinic receptor positive allosteric modulators, primary screen, CHO-K1 cells, Fluo-8 calcium fluorescence, 1536-well | CHO-K1 hM1, ACh EC20; 0% = ACh EC20, 100% = maximal ACh | 360,000 compounds, 0.088% hits | activation, % at 3 µM | Muscarinic acetylcholine receptor M1 (Homo sapiens), P11229; in the data active = activation above about 19%, passing the limit was not always enough
Starred values were filed as active, the others as inactive; . = not tested or not shown.

SMILES	M1 PAM parental	CHO-K1 Ca antag	M1 ag	M1 antag	CHO-K1 Ca ag	CHRM1 PAM
CCOc1ccc(Br)cc1/C(C)=N\NC1=NCCN1	0	15	11	63*	3	-17
C=CCC1(CC=C)CCCN1C(=O)c1cc(COc2cncc(Cl)c2)on1	1	22	-1	40*	10	-13
CCOC(=O)Cc1csc(NC(=O)c2sc3nc4c(C)cc(C)cc4cc3c2N)n1	11	-11	-1	32*	2	-20
O=C(NCC1CCN(Cc2cccc(Cl)c2)CC1)Nc1ccc(Cl)cc1	-8	-1	-4	-2	11	-2
O=C(c1[nH]c(C(F)(F)F)nc1-c1ccccc1)N1CCC(Cc2ccccc2)CC1	-4	-16	2	-29	7	0
COc1ccccc1NS(=O)(=O)c1ccc(-c2cnc(C3CC3)o2)cc1	14	-13	-1	0	6	0
COc1ccc2nc(SC(C)C(=O)NCC(=O)Nc3ccc(F)c(F)c3F)[nH]c2c1 (centres undefined)	-7	-5	-7	-8	1	4
COc1ccc(C(=O)CSc2nnc(Cn3cnc4ccccc43)o2)cc1	9	4	-1	32*	8	-10
C/C(=N\N1CCCCC1)c1ccccc1O	16	1	22*	6	0	5
CNC(=O)Nc1cccc(C(F)(F)F)c1	15	-6	-1	1	1	6
Fc1ccc(-c2nc3c(Cl)cc(C(F)(F)F)cn3c2Cc2cccc(Cl)c2)cc1	-6	33*	.	.	-1	.
CCCC1C(=O)Nc2ccccc2N1C(=O)c1ccc(C(C)(C)C)cc1 (centres undefined)	11	-19	-6	-2	-1	-2
CCCSc1nnc(-c2ccccc2NC(=O)CC)c(=O)[nH]1	-4	0	-2	2	0	6
Cc1ccc(C2=NOC(C)(c3nnc(Cc4ccccc4)o3)C2)cc1 (centres undefined)	5	-13	-3	-1	1	1
O=C(O)c1ccc(CN2C[C@@H](CO)O[C@@H](n3cnc4c(NCc5ccco5)ncnc43)C2)cc1	19	-7	-2	-12	1	11
COC(=O)c1cnc(SCC(=O)c2ccccc2)n1C	3	-11	-3	-3	1	1
CCOC(=O)c1sc(-c2ccc(F)cc2)cc1N	2	-8	-7	1	-1	2
Cc1c(NC(=O)COC(=O)c2c3c(nc4ccccc24)CCCC3)c(=O)n(-c2ccccc2)n1C	-7	3	-14	-2	0	-5
Cc1ccc(S(=O)(=O)NN=CC2(c3ccccc3)CC2)cc1	42*	-5	-3	-20	0	6
Cc1cc(C)cc(NC(=O)c2nnn(Cc3cc(C)ccc3C)c2N)c1	-14	21	26*	6	3	-3
CCc1ccc(N(C(=O)c2ccoc2C)C(C(=O)NC2CCCC2)c2ccc(OC)cc2)cc1 (centres undefined)	-14	28*	-6	16	-1	-8
C[C@@H]1CN(C2CCN(Cc3nc(C(c4ccccc4)c4ccccc4)no3)CC2)C[C@H](C)O1	11	-3	-13	1	0	-21
O=C(CN1CCN(C(c2ccccc2)c2ccccc2)CC1)N1N=CCC1c1ccccc1 (centres undefined)	18	-9	-6	48*	5	-25
CCOC(=O)Cc1csc(NC(=O)c2ccncc2)n1	12	4	-1	1	1	-2
CSc1ccc(CN(C)C(=O)C(c2ccccc2)c2ccccc2)cc1	19	-1	-7	20	1	-6
SMILES	M1 PAM parental	CHO-K1 Ca antag	M1 ag	M1 antag	CHO-K1 Ca ag	CHRM1 PAM
COc1ccc(C(=O)N2c3ccc(F)cc3CCC2C)cc1OC (centres undefined)	-6	16	-5	7	0	-4
O=C1CN(CC(=O)Nc2ccc(SC(F)F)cc2)CCN1	-16	27*	-1	10	-1	-7
CC(=O)Nc1ccc(/C(C)=N/Nc2nc(Nc3cccc4ccccc34)nc(N3CCOCC3)n2)cc1	11	10	18*	11	12	3
Cc1ccc(S(=O)(=O)N(C)CC(=O)Nc2nc3ccccc3s2)cc1	-11	24*	-1	13	2	-4
Cc1ccc(NC(=O)C(OC(=O)c2ccc(O)cc2)c2ccccc2)cc1Cl (centres undefined)	27	-12	-6	-5	0	11
COc1ccccc1-n1cc(C(=O)NCC(=O)N2CCN(c3ccccc3)CC2)c2ccccc2c1=O	4	-5	-6	3	1	-6
CC#CC(=O)N1CCC(n2nccc2NC(=O)CCc2ccccc2)CC1	-7	-3	-5	-7	0	6
CCn1c(=O)c(C(=O)CN2CCCc3ccccc32)c(N)n(Cc2ccccc2)c1=O	2	14	-6	22*	0	-10
Cc1cc(C)n(-c2cccc3cccnc23)n1	0	0	-3	11	0	-6
O=C(NC(=S)Nc1ncccn1)c1ccc(Cl)cc1Cl	12	-4	-6	-7	21*	10
COc1ccc(CCn2nnnc2C(CC(C)C)N2CCN(c3ncccn3)CC2)cc1OC (centres undefined)	-12	37*	-3	23	-1	-7
C=CCn1c2ccccc2c2nnc(SCN3C(=O)c4ccccc4C3=O)nc21	14	5	0	46*	6	-22
CC1=CC(C)(C)N(C(=O)CNC2CCCC2)c2cc(C)ccc21	9	-16	-7	99*	0	-23
Cc1cc(C)c(O)c(NC(=S)NC(=O)Cc2ccccc2)c1	20	-6	19*	-11	7	8
O=C1OC(c2ccco2)=N/C1=C\c1ccc(-c2cccc(C(F)(F)F)c2)o1	20	-5	-4	2	3	1
COc1ccc(NC(=O)CCc2nnc3ccc(NCc4ccco4)nn23)cc1	20	-14	-1	20	1	26*

Screens (PubChem BioAssay)
